Among the data in PubChem BioAssay (NCATS) are Potency values, retold here.

Results filed as inconclusive are left out. Where a call stands in place of a potency, no number is given. Activity calls are given as the source filed them. The call rests on the fitted dose curve; in most records, active means well fitted inhibition curve with a large enough effect; inconclusive means small, poorly fitted or top-dose-only effect; inactive means flat fitted curve, though single readings scatter.
Potency means the concentration at half of the fitted maximal effect.

This assay has as its system Dd2. Description: qHTS profiling for inhibitors of Plasmodium falciparum proliferation (AID 504749). Further: nearly all actives have a fitted effect of over 60% in size. Conditions: P. falciparum in erythrocytes, SYBR Green DNA, 72 h; series mostly up to 28.7 µM. Put shortly: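 P. falciparum-infected erythrocytes (0.3% parasitemia, 2.5% hematocrit) incubated with compound 72 h at 37 C, 5% CO2. Parasite DNA detected by SYBR Green after lysis, overnight at room temperature; normalised to 0.29 uM artemisinin and DMSO.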
(In general: Quantitative high-throughput screening tests each substance at several concentrations.)
Regarding `S=C=Nc1ccc(N=C=S)cc1`, the Potency entry was “inactive”.
The value for `N=C(N)n1cccn1` was “inactive”; that for `Cc1cccc(C)c1NC(=O)NC1=CCCN1C` was “inactive”; that for `Cc1cc(-c2ccc(N=Nc3ccc4c(S(=O)(=O)O)cc(S(=O)(=O)O)c(N)c4c3O)c(C)c2)ccc1N=Nc1ccc2c(S(=O)(=O)O)cc(S(=O)(=O)O)c(N)c2c1O` was “inactive”.
The value for `O=P(O)(O)O` was “inactive”; that for `CN(CCO)CC(O)Cn1cnc2c1c(=O)n(C)c(=O)n2C` (centres undefined) (tested in a mixture with another compound) was “inactive”.
The value for `O=C(O)Cc1cc(I)c(Oc2ccc(O)c(I)c2)c(I)c1` was “inactive”; that for `COC1=C(OC)C(=O)C(C/C=C(\C)CC/C=C(\C)CC/C=C(\C)CC/C=C(\C)CC/C=C(\C)CC/C=C(\C)CC/C=C(\C)CC/C=C(\C)CC/C=C(\C)CCC=C(C)C)=C(C)C1=O` was “inactive”; that for `CN=C1C=CC(=C(c2ccc(N(C)C)cc2)c2ccc(N(C)C)cc2)C=C1` was 282 nM (active).
`CCOc1ccc(S(=O)(=O)O)c2cccnc12`: the Potency entry was “inactive”.
The value for `FC(F)(F)COCC(F)(F)F` was “inactive”.
On to `O=C(O)[C@H]1C(=CCO)O[C@H]2CC(=O)N12`, for which the Potency entry was “inactive”.
The value for `CC1CC(O)CC(C)(C)C1` (centres undefined) was “inactive”; that for `Cc1ncc(C[n+]2csc(CCOP(=O)(O)O)c2C)c(N)n1` was “inactive”.
The value for `CCCCO` was “inactive”; that for `CCOC(=S)SSC(=S)OCC` was “inactive”.
With `N[C@H](CC(=O)O)C(=O)O`, the Potency result was “inactive”.
The value for `CCC(C(=O)NC(N)=O)c1ccccc1` (centres undefined) was “inactive”; that for `CCN(CC)CCOC(=O)c1cccnc1` was “inactive”.
The value for `NC(=S)NS(=O)(=O)c1ccc(N)cc1` was “inactive”.
The value for `COc1cc2c(cc1OC)[C@@H](Cc1cc(OC)c(OC)c(OC)c1)[N+](C)(CCCOC(=O)CC/C=C/CCC(=O)OCCC[N+]1(C)CCc3cc(OC)c(OC)cc3[C@H]1Cc1cc(OC)c(OC)c(OC)c1)CC2` (some centres undefined) was “inactive”; that for `Cc1ncc(COP(=O)(O)O)c(CN)c1O` was “inactive”; that for `C[C@H](N)C(=O)N[C@@H](C)P(=O)(O)O` was “inactive”.
For `CO[C@H]1C[C@@H]2CC[C@@H](C)[C@@](O)(O2)C(=O)C(=O)N2CCCC[C@H]2C(=O)O[C@H]([C@H](C)C[C@@H]2CC[C@@H](OC(=O)C(C)(CO)CO)[C@H](OC)C2)CC(=O)[C@H](C)/C=C(\C)[C@@H](O)[C@@H](OC)C(=O)[C@H](C)C[C@H](C)/C=C/C=C/C=C/1C`, the Potency result was “inactive”.
The value for `CC1=C(/C=C/C(C)=C/C=C/C(C)=C/C(=O)Oc2c(C)c(C)c3c(c2C)CC[C@@](C)(CCC[C@H](C)CCC[C@H](C)CCCC(C)C)O3)C(C)(C)CCC1` was “inactive”.
Turning to `CCCCCCCCCCCCCC(=O)OCC(COP(=O)([O-])OCC[N+](C)(C)C)OC(=O)CCCCCCCCCCCCC` (centres undefined), the Potency entry is “inactive”.
The value for `CC(C)c1ncc([N+](=O)[O-])n1C` was “inactive”; that for `NC(=O)[C@@H]1CCCN1C(=O)[C@H](Cc1cnc[nH]1)NC(=O)[C@@H]1CCC(=O)N1` was “inactive”.
The value for `Cc1ccccn1` was “inactive”.
The value for `Nc1nccs1` was “inactive”; that for `O=C(NCCNCC(O)COc1ccc(O)cc1)N1CCOCC1` (centres undefined) was “inactive”.
Turning to `CC(C)CCC[C@@H](C)[C@H]1CC[C@H]2[C@@H]3CC=C4C[C@@H](O)CC[C@]4(C)[C@H]3CC[C@]12C`, the Potency entry is “inactive”.
As to `CS(=O)(=O)OCC(O)C(O)COS(C)(=O)=O` (centres undefined), the Potency result was “inactive”.
The value for `NCC[C@H](O)C(=O)N[C@@H]1C[C@H](N)[C@@H](O[C@H]2O[C@H](CN)CC[C@H]2N)[C@H](O)[C@H]1O[C@H]1O[C@H](CO)[C@@H](O)[C@H](N)[C@H]1O` was “inactive”; that for `OCC(O)CO` was “inactive”; that for `CCOc1ccc(NC(=S)Nc2ccc(OCC)cc2)cc1` was “inactive”.
The value for `CCOC(=O)c1cc(-c2ccccc2)nc2ccc(C)cc12` was “inactive”; that for `OCl` was “inactive”.
The value for `CCc1ncnc2cc(OC)c(OC)cc12` was “inactive”.
